Experimental data published in PubChem BioAssay AID1030 (National Center for Advancing Translational Sciences (NCATS), 2008).
In all, about 220,000 compounds went through this assay and about 16,000 (7.3%) were called active. Roughly 25% stayed inconclusive and do not appear here. The sample as a whole holds a higher share of actives than the screen did. Values without a mark were called inactive. Calls follow the shape of the dose curve; as a rule, active = well fitted inhibition curve with a large enough effect (not every such curve was filed as active); inconclusive = small, poorly fitted or top-dose-only effect, or another doubt; inactive = no such curve, though single readings can be large or run the other way.
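For activity, negative = inhibition in this document: plate controls were no enzyme wells and a reference inhibitor.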
Potency is read from the fitted curve at half-maximal effect.

What follows are compounds tested against Aldehyde dehydrogenase 1A1 (Homo sapiens) (UniProt P00352) (assay: qHTS Assay for Inhibitors of Aldehyde Dehydrogenase 1 (ALDH1A1)). Details: Purified ALDH1A1, NADH fluorescence, propionaldehyde substrate; series mostly up to 75.3 µM; activity, negative = inhibition: at the top concentration.
Chain of Aldehyde dehydrogenase 1A1 (Homo sapiens) (P00352 whole entry, looked up): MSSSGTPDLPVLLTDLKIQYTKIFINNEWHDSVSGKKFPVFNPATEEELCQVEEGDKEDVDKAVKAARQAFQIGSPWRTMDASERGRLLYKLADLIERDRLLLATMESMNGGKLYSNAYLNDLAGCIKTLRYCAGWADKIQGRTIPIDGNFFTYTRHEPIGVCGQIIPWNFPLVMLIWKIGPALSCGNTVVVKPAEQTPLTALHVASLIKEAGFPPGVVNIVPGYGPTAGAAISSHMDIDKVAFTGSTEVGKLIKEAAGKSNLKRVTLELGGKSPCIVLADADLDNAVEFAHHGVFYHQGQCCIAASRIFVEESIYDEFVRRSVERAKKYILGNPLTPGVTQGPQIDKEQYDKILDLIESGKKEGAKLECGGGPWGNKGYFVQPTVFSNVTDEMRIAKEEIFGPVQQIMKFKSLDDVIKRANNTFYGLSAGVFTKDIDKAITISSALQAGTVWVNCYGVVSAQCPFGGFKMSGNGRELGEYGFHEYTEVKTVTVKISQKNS
For `OCCNCCOc1ccc(Cl)c(Cl)c1`, the “activity, negative = inhibition” value was -8.88%. In the case of `Cc1[nH][nH]c(=O)c1C(c1ccc2c(c1)OCO2)c1c(C)[nH][nH]c1=O`, the “activity, negative = inhibition” value is reported as -2.58%. With `Cc1ccc(-n2ncc3c(=O)n(-c4ccc(C)c(C)c4)c(-c4ccco4)nc32)cc1` the Potency was 25.1 µM (active). `CC(C)OCCCNC(=O)c1cc(Sc2ccc(F)cc2)nc2ccccc12` was tested, and the “activity, negative = inhibition” value was -5.97%. With `COc1cccc(NC(=O)CN(C)CC(=O)Nc2ccc3c(c2)CCC3)c1` the “activity, negative = inhibition” value was -7.54%. `C=CCN(CC=C)S(=O)(=O)c1ccc(C(=O)Nc2sc3c(c2C(N)=O)CCCCC3)cc1` was tested, and the Potency was 3.16 µM (active). `O=C(CCN1C(=O)c2ccncc2C1=O)Nc1cc(F)ccc1F` was tested, and the “activity, negative = inhibition” value was 1.86%. For `O=C(Nc1nc(-c2ccc(-c3ccccc3)cc2)cs1)c1cnccn1`, the “activity, negative = inhibition” value was 3.48%. `CCN(CC)CCN1C(=O)C(=O)/C(=C(/O)c2ccc(OC)c(OC)c2)C1c1ccccn1` (stereo unspecified) was tested, and the Potency was 28.2 µM (active). In the case of `O=C(CSCc1c(F)cccc1Cl)NCC1CCCO1` (stereo unspecified), the “activity, negative = inhibition” value is reported as 2.6%. With `COc1ccc(CCNC(=O)c2ccc(CS(=O)(=O)c3ccc(Br)cc3)o2)cc1OC` the “activity, negative = inhibition” value was 21.2%. In the case of `Cc1ccc(C2C3=C(Nc4[nH]n(-c5ccccc5)c(=O)c42)c2ccccc2C3=O)cc1` (stereo unspecified), the Potency is reported as 11.2 µM (active). With `O=C(c1ccco1)N1CCC[C@@]2(CCN(Cc3nccs3)C2)C1` the Potency was 25.1 µM (active). `C=CCN(CC=C)CCOc1ccccc1[N+](=O)[O-]` was tested, and the “activity, negative = inhibition” value was -17%. With `Nc1ccc(OCC(O)C[n+]2ccc(CCS(=O)(=O)[O-])cc2)cc1` (stereo unspecified) the “activity, negative = inhibition” value was -10%. `Cc1ccc(O)c(CNc2nc3ccccc3n2C)c1` was tested, and the “activity, negative = inhibition” value was -3.88%. For `COC(=O)c1cc(C(=O)OCC(=O)Nc2cc(C)on2)cc([N+](=O)[O-])c1`, the “activity, negative = inhibition” value was 12.8%. For `CCc1ccc(CN2C(=O)c3ccccc3C2C(=O)NCC2CCCO2)cc1` (stereo unspecified), the “activity, negative = inhibition” value was -11.7%. `Nc1c(Cl)cc(S(N)(=O)=O)cc1S(N)(=O)=O` was tested, and the “activity, negative = inhibition” value was -0.816%. `Cc1ccc(C(=O)Cc2nnc(C)s2)cc1` was tested, and the “activity, negative = inhibition” value was 5.21%. In the case of `Cc1ccccc1NC(=O)c1nn(-c2ccc(F)c(F)c2)ccc1=O`, the “activity, negative = inhibition” value is reported as 0.92%. For `COc1cc(C(=O)NC(=S)NCc2ccco2)cc(OC)c1OC`, the Potency was 5.01 µM (active). `COc1ccc(C(CC(=O)Nc2ccc(C)cc2)NC(=O)C(F)(F)F)cc1` (stereo unspecified) was tested, and the “activity, negative = inhibition” value was 7.22%. `Cc1onc(C(=O)NN)c1-c1csc(COc2ccccc2)n1` was tested, and the “activity, negative = inhibition” value was -6.06%. With `Cc1[nH]c(=O)c(C(=O)/C=C/c2ccccc2)c2c1CCCC2` the “activity, negative = inhibition” value was 4.06%. `CC1=CC(=C(C#N)c2nc3ccccc3s2)C=C(C)N1c1ccc(F)cc1F` was tested, and the “activity, negative = inhibition” value was -9.49%. For `Cc1cccc(C(=O)OCC(=O)NCC(C)C)c1O`, the “activity, negative = inhibition” value was 4.6%. With `Cc1ccc(Cl)cc1NC(=O)COC(=O)C1CCCCC1` the “activity, negative = inhibition” value was 4%. `CCC(C)[C@@H](N)C(=O)O` (stereo partly specified) was tested, and the “activity, negative = inhibition” value was 7.63%. For `COCCn1c(Cc2cccn2C)nnc1SCC(=O)Nc1nccs1`, the “activity, negative = inhibition” value was -8.29%. `O=C(C1CCN(C2CCN(Cc3ccc4cc(F)ccc4n3)CC2)CC1)N1CCCC1` was tested, and the “activity, negative = inhibition” value was -6.91%.
